Assay results from PubChem BioAssay AID504834 (National Center for Advancing Translational Sciences (NCATS), 2011).
The whole screen tested about 320,000 compounds, of which about 22,000 (6.9%) were called active. Inconclusive results (about 27%) are left out. What follows is part of a selection rich in actives, with near analogues and random picks from the rest. Entries that show only a call come without a potency. A number with no mark means an inactive call. Calls come from the whole dose curve; as a rule, active = well fitted inhibition curve with a large enough effect; inconclusive = small, poorly fitted or top-dose-only effect, or another doubt; inactive = no such curve, though single readings can be large or run the other way.

test: Primary qHTS for delayed death inhibitors of the malarial parasite plastid, 96 hour incubation; details: P. falciparum luciferase reporter growth; series mostly up to 28.7 µM
In short: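 Plates of compound plus infected erythrocytes (2% hematocrit, 0.05% parasitemia final) incubate 96 hours, 37 C, 5% CO2. Detection reagent added; reduced luminescence from the parasites' luciferase reporter flags inhibition.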
Potency is the fitted concentration of half-maximal effect.

| Structure (SMILES) | Potency | activity change, negative = inhibition |
| --- | --- | --- |
| O=C(Nc1ccccc1)Nc1ccc(C(F)(F)F)cn1 | inactive | – |
| C=CCn1c(=NC(=O)c2ccc(S(=O)(=O)N3CCCC3)cc2)sc2cc(NC(C)=O)ccc21 | 0.928 µM (active) | – |
| CCOc1ccc(S(=O)(=O)NCCC(=O)NCC2CCCO2)cc1 (stereo not given) | inactive | – |
| Cc1nc2nc(SCC(=O)Nc3cccc(F)c3)[nH]c2cc1Br | inactive | – |
| Cc1cc(OCCN2CCCC2)ccc1C(C)C | inactive | – |
| O=C(NCc1ccccc1)[C@@H]1CSC2c3ccccc3C(=O)N21 (stereo not given in full) | inactive | – |
| O=C1CCCCN1CCCC(=O)N1CCCC(Nc2ccc(F)cc2)C1 (stereo not given) | inactive | – |
| Cc1no[n+]([O-])c1COc1ccccc1/C=C1\NC(=S)NC1=O | 10.4 µM (active) | – |
| NC(=O)c1c(NC(=O)c2ccccc2)sc2c1CCCC2 | inactive | – |
| Cc1ccc(C(=O)N2CCCC2)c(F)c1F | inactive | – |
| CCCC1=Nc2cc(C(=O)NCc3ccco3)ccc2Sc2ccccc21 | 2.94 µM (active) | – |
| O=C(NCCSc1ncc(-c2ccccc2)[nH]1)c1ccco1 | inactive | – |
| CCN(CC(=O)Nc1cc(Cl)ccc1C)C(=O)CN1C(=O)NC2(CCCC2)C1=O | inactive | – |
| COc1ccc(-n2c(-c3ccccc3)nc3ccccc3c2=O)cc1 | inactive | – |
| CCOc1ccc(-n2cnc3c(=O)[nH]c(N)nc32)cc1 | inactive | – |
| CCn1cc(CN2CCC(n3nccc3NC(=O)CCCc3ccccc3)CC2)c(C)n1 | inactive | – |
| Cc1ccc(NS(=O)(=O)c2ccc3c(c2)n(C)c(=O)c(=O)n3C)c(C)c1 | inactive | – |
| CCn1ncc(C2=NOC(C(=O)N3CCN(c4ccccc4)CC3)C2)c1C (stereo not given) | inactive | – |
| COP1(=O)C[C@@H](O)[C@@H](O)[C@@H](COCc2ccccc2)O1 (stereo not given in full) | inactive | – |
| O=C(NCc1cccs1)c1ccc(Br)o1 | inactive | – |
| CN(C(=O)CN1C(=O)NC(C)(CCc2ccccc2)C1=O)c1ccccc1 (stereo not given) | inactive | – |
| Cc1ccc(C(=O)OCC(=O)NC(=O)Cc2ccccc2)c(O)c1 | inactive | – |
| Cc1ccc(C)c(N2CCN(C(=O)CCCCn3c(=O)[nH]c4ccccc4c3=O)CC2)c1 | inactive | – |
| CCOC(=O)C(C)N(c1ccccc1Cl)S(C)(=O)=O (stereo not given) | inactive | – |
| CCOC(=O)c1c(N)sc2c1CCCC2=O | inactive | – |

| Structure (SMILES) | Potency | activity change, negative = inhibition |
| --- | --- | --- |
| CCc1nc(NCCO)c(C#N)c2c1CCCC2 | inactive | – |
| Cc1nn(Cc2ccccc2)c(C)c1C(=O)N1CCN(CC(=O)Nc2ccccc2Cl)CC1 | 13.1 µM (active) | – |
| Cc1cc(NC(=O)C(C)N2C(=O)c3ccccc3S2(=O)=O)no1 (stereo not given) | inactive | – |
| Cc1ccc(NC(=O)CCC(=O)c2ccc(Br)cc2)cc1 | inactive | – |
| COc1ccc(NC(=O)CSc2nnc(Cc3ccccc3)c(=O)n2N)cc1 | inactive | – |
| O=C(NCCCN1CCCCC1)C1CCCN(c2ncnc3c2nc2n3CCCCC2)C1 (stereo not given) | inactive | – |
| CC(C)N(Cc1nnc(-c2ccccc2Br)o1)C(=O)c1cc(Cl)nc2ccccc12 | 14.7 µM (active) | – |
| COCCCNC(=O)Cc1ccc(-n2c(C)nc3cccnc32)cc1 | inactive | – |
| CCNC(=O)Nc1ccc(S(=O)(=O)Nc2cnc(C)nc2C)cc1 | inactive | – |
| COc1ccc2c(C)cc(SCC(=O)NCC3CCCO3)nc2c1 (stereo not given) | inactive | – |
| CCC(C)C(NC(=O)C1CCC(=O)N1C(=O)OCc1ccccc1)C(=O)NC(C(=O)N1CCCC1C(N)=O)C(C)CC (stereo not given) | inactive | – |
| Nc1nnc(SCC(=O)NC2CCCc3ccccc32)s1 (stereo not given) | inactive | – |
| O=C(CC1N=C2c3ccccc3N=C(SCc3ccccc3Cl)N2C1=O)NCc1ccco1 (stereo not given) | inactive | – |
| C[C@H]1CCC(=O)N([C@H](CSc2ccccc2)Cc2ccccc2)CC1 | 11.7 µM (active) | – |
| CC1CCN(C(=O)c2ccccc2NC(=O)Cc2ccccc2)CC1 | inactive | – |
| CC(NC(=O)c1ccco1)c1ccc2c(c1)OCO2 (stereo not given) | inactive | – |
| O=C(CN(C(=O)CNC(=O)c1cccs1)c1cccc(F)c1)NC1CCCCC1 | inactive | – |
| Cc1ccc(-c2csc(N3CCN(c4cc5c(cc4Cl)nc(-c4ccncc4)n5CCOCCO)CC3)n2)cc1 | 5.86 µM (active) | – |
| Cc1ccccc1N1CCN(S(=O)(=O)c2ccc3ccccc3c2)CC1 | inactive | – |
| CSc1ccc(-c2c(C#N)c(N)nc3c2c(C)nn3-c2ccccc2)cc1 | 2.08 µM (active) | – |
| COc1ccccc1CNC(=O)COn1nnc2ccc(S(=O)(=O)N3CCOCC3)cc21 | inactive | – |
| O=C(Cc1ccccc1Cl)N1CCOCC1 | inactive | – |
| COc1cc([N+](=O)[O-])cc([N+](=O)[O-])c1NC(=O)N1CCOCC1 | inactive | – |
| CN1C(C(=O)NCC2CC2)CC2Cn3c(nc4ccccc43)C21 (stereo not given) | inactive | – |
| CSc1nc(-c2ccco2)nn1C(=O)c1ccccc1Cl | inactive | – |

| Structure (SMILES) | Potency | activity change, negative = inhibition |
| --- | --- | --- |
| COc1cc2c(cc1O)[C@H](Cc1ccc(Oc3cc(C[C@@H]4NCCc5cc(OC)c(O)cc54)ccc3O)cc1)NCC2 | 0.415 µM (active) | – |
| Cn1c(=O)c2c(nc(SCC(=O)Nc3ccccc3N3CCCCC3)n2C)n(C)c1=O | inactive | – |
| O=C(CCCC(=O)N(CC(=O)NC1CCCC1)Cc1ccccc1Cl)Nc1ccccn1 | inactive | – |
| Cc1ccc(N=Nc2c(C)[nH]n(-c3ccccc3)c2=O)cc1 | inactive | – |
| CCCCNC(=O)C1(O)c2ccccc2NC(=O)N1c1ccc(Cl)cc1 (stereo not given) | inactive | – |
| CCc1ccc(OCC(=O)N(Cc2ccccc2)C2CCS(=O)(=O)C2)cc1 (stereo not given) | inactive | – |
| Cc1nc([N+](=O)[O-])cn1CC(=O)Nc1ccc(Cl)cc1 | inactive | – |
| O=C(CCSc1ccccc1)N1CCN(c2ccccc2F)CC1 | inactive | – |
| Cc1ccccc1OCc1nnc(SCC(=O)N2c3ccccc3Sc3ccc(Cl)cc32)o1 | 13.1 µM (active) | – |
| CC(OC(=O)Cc1ccc(F)cc1)C(=O)N1CCc2ccccc21 (stereo not given) | inactive | – |
| Nc1c(C(=O)Nc2ccc3c(c2)OCCO3)nnn1Cc1ccccc1 | inactive | – |
| O=S(=O)(Cc1nnnn1-c1ccc(Br)cc1)c1ccc(F)cc1 | inactive | – |
| CCN(CC(=O)NCc1ccc(Cl)cc1)C(=O)CSc1ccccc1 | inactive | – |
| COc1ccc(S(=O)(=O)N2CCOCC2)cc1C(=O)Nc1nc2ccccc2s1 | inactive | – |
| COC(=O)c1cccc(NS(C)(=O)=O)c1 | inactive | – |
| COc1ccc(/C=C(/NC(=O)c2ccco2)C(=O)Nc2ccc(C(C)=O)cc2)cc1 | inactive | – |
| Cc1cccc(OCCC(=O)Nc2ccccc2C(N)=O)c1 | inactive | – |
| O=C(OC(C(=O)NC1CCCC1)c1ccc(F)cc1)c1ccno1 (stereo not given) | inactive | – |
| CC(C)CCn1c(=O)c2c(nc3n2CCCN3Cc2ccccc2)n(C)c1=O | 6.57 µM (active) | – |
| O=C(NCCCn1ccnc1)c1cc(Br)c(Br)s1 | inactive | – |
| CCOC(=O)c1ccccc1NS(=O)(=O)c1ccc(OC)cc1 | inactive | – |
| COC(=O)c1c(C)oc(C)c1S(=O)(=O)NCc1ccc(Cl)cc1 | inactive | – |
| c1ccc2c(c1)CSc1sccc1C2=C1CCNCC1 | 10.4 µM (active) | – |
| Cc1nc(SCC(=O)NC2CCCCC2C)c(C#N)c(C)c1C (stereo not given) | inactive | – |
| CCOC(=O)C1CCCN(C(=O)/C=C/c2ccc(OC)cc2)C1 (stereo not given) | inactive | – |

| Structure (SMILES) | Potency | activity change, negative = inhibition |
| --- | --- | --- |
| CCCCCn1c(=O)[nH]c2cc(C(=O)NCCCN3CCCCC3C)ccc2c1=O (stereo not given) | inactive | – |
| COc1ccc(C(CNC(=O)c2cccc(S(=O)(=O)Nc3ccccc3Cl)c2)N2CCOCC2)cc1 (stereo not given) | inactive | – |
| CC(C)Oc1ccc(C(CC(=O)N2CCOCC2)C(C)C)cc1 (stereo not given) | inactive | – |
| C=C(C)c1cccc(C(C)(C)NC(=O)NCCN(CC)CC)c1 | 4.15 µM (active) | – |
| CC(=O)c1c(C)[nH]c(C(=O)CN2C(=O)NC(C)(C)C2=O)c1C | inactive | – |
| CN1CCN(Cc2nc3c(c(=O)n(C)c(=O)n3C)n2Cc2cccc3ccccc23)CC1 | – | 2.21% [at 5.75 µM] |
| O=[N+]([O-])c1ccc2oc(-c3cccc(O)c3)nc2c1 | inactive | – |
| Cc1c2cnn(CC(=O)NCCCN3CC(C)CC(C)C3)c(=O)c2c(C)n1Cc1ccc(Cl)cc1 (stereo not given) | inactive | – |
| CCC(C)NC(=O)c1c(N)n(/N=C/c2cccs2)c2nc3ccccc3nc12 (stereo not given) | 10.4 µM (active) | – |
| CC1CCN(C(=O)COC(=O)c2cc(S(=O)(=O)N3CCOCC3)ccc2Cl)CC1 | inactive | – |
| COC(=O)c1ccc(C(NC(=O)OCc2ccccc2)/C(C)=C/[C@@H](C)C(=O)NCc2ccc(OC)c(OC)c2)cc1 (stereo not given in full) | 11.7 µM (active) | – |
| Cc1ccc(CNC(=O)c2c(-c3ccccc3)noc2C)cc1 | inactive | – |
| CS(=O)(=O)N1CCN(c2ccc(C(=O)NC3C4CC5CC(C4)CC3C5)cc2[N+](=O)[O-])CC1 (stereo not given) | 9.28 µM (active) | – |
| CC12CN3CCN(CC(C3)/C1=N\NC(=O)c1ccccc1N)C2 | inactive | – |
| COc1ccccc1C(=O)Nn1cnnc1 | inactive | – |
| Cc1ccc(/C=N/NC(=S)Nc2cccc(S(=O)(=O)N(C)C)c2)o1 | 6.57 µM (active) | – |
| COc1ccccc1CNC(=O)C1CCN(S(=O)(=O)c2ccc3c(c2)CC(C)N3C(=O)C2CC2)CC1 (stereo not given) | inactive | – |
| COC(=O)c1cnc(Nc2cc(C)ccc2OC)c2ccccc12 | inactive | – |
| O=C(O)CCCC(=O)Nc1ccc(Oc2cccc(C(F)(F)F)c2)nc1 | inactive | – |
| CN1C(=O)[C@H]2[C@@H](C3CC3)N3C(=O)CN(Cc4ccccc4)C(=O)[C@@]3(C)[C@H]2C1=O | inactive | – |
| CC(C)Nc1ccc(-n2nc3ccccc3[n+]2[O-])cc1 | inactive | – |
| CN(CC(=O)NC(=O)Nc1ccccc1F)Cc1ccccc1 | inactive | – |
| CCC(C)(C)n1nnnc1C(c1ccc(OC)c(OC)c1)N1CCN(C(=O)c2ccco2)CC1 (stereo not given) | inactive | – |
| COc1ccc(CCNC(=O)C2CCN(c3nn4c(=O)cc(C)nc4s3)CC2)cc1OC | inactive | – |
| CCOc1cc(/C=N/NC(=O)c2cccc(S(=O)(=O)N3CCOCC3)c2)ccc1OCC(=O)N(C)C | inactive | – |
